The values below come from paper PMC7862700, “An all-to-all approach to the identification of sequence-specific readers for epigenetic DNA modifications on cytosine”.

Assay in all cases: DAPPL (digital affinity profiling via proximity ligation, sequencing); 10 mM Tris-HCl pH 7.5, 50 mM NaCl, 1 mM DTT, 4% glycerol, room temperature, 30 min; GST-TFs on glutathione beads, 16-mer random dsDNA library, 0.1% formaldehyde crosslink after washing; high values mean tight binding
For assay [1], the target named is T1, FEV (Homo sapiens, UniProt Q99581 1-238).
T1 sequence: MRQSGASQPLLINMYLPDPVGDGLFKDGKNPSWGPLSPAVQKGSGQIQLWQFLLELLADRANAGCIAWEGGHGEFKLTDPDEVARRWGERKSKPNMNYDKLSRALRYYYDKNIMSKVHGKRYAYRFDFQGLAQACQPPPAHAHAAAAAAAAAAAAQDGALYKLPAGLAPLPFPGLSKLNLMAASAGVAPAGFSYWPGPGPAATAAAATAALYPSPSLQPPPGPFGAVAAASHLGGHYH
The following applies: protein: recombinant; tags: N-terminal GST; dsDNA, one strand shown. The procedure, abridged: (§1)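 In yeast, human transcription factors were expressed with a GST fusion, then pulled down on glutathione beads and given DNA barcodes. Pooled with a tag-only sample, they were exposed to 200 nmole of a 16-mer random double-stranded DNA library (Tris/NaCl/DTT/glycerol buffer, room temperature, 30 min), washed, crosslinked with 0.1% formaldehyde, proximity-ligated using BsaI/T4 ligase for 1 h at 37 °C, PCR-amplified and read on an Illumina NextSeq500. Each hexamer's frequency of reads for a factor, divided by the matching frequency for the tag-only sample, gives the binding signal.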

For assay [2], the target named is ETV5 (Homo sapiens, UniProt P41161 1-510). The following applies: protein: recombinant; tags: N-terminal GST; dsDNA, one strand shown. The procedure, abridged: as §1
Assay [3] deals with HSF1 (Homo sapiens, UniProt Q00613 1-529). The following applies: protein: recombinant; tags: N-terminal GST; chain copies: 3; dsDNA, one strand shown. In short, it runs like this:
as §1

Assay [4] deals with T2, SPIC (Homo sapiens, UniProt Q8N5J4 1-248).
T2 sequence: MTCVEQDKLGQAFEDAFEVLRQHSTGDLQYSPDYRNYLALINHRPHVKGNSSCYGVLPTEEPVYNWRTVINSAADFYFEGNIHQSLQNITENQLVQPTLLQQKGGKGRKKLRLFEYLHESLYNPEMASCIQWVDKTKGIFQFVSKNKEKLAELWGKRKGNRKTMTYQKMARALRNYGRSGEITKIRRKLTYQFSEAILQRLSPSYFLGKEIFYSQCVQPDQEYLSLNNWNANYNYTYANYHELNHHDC
The following applies: protein: recombinant; tags: N-terminal GST; dsDNA, one strand shown. In short, it runs like this: as §1

In assay [5] the target is ELF4 (Homo sapiens, UniProt Q99607 1-663). The following applies: protein: recombinant; tags: N-terminal GST; dsDNA, one strand shown. In short, it runs like this:
as §1

Assay [6] addresses T3, ELK4 (Homo sapiens, UniProt P28324-2 1-405).
T3 sequence: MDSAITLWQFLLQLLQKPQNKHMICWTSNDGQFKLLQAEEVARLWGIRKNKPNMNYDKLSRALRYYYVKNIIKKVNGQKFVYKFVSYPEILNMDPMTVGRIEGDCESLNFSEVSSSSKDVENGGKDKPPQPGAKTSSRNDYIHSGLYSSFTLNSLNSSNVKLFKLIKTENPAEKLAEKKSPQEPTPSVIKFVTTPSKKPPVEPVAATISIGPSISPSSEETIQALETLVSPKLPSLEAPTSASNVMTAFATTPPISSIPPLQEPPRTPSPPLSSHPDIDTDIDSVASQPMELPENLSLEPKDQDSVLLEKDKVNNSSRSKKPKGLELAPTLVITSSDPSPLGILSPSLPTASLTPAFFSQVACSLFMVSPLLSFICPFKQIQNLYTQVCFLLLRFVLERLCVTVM
The following applies: protein: recombinant; tags: N-terminal GST; dsDNA, one strand shown. In short, it runs like this:
as §1

Assay [7] concerns the target T4, ETV2 (Homo sapiens, UniProt O00321 1-342).
T4 sequence: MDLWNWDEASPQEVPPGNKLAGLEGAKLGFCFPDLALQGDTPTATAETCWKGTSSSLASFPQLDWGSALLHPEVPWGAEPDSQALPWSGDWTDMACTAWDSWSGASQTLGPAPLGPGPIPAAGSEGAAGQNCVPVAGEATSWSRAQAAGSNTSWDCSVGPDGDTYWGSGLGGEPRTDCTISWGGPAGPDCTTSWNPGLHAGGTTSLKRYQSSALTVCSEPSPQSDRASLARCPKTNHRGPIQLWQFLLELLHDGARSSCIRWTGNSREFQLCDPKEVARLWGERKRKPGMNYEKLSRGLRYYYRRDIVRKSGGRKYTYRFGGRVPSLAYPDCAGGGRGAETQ
The following applies: protein: recombinant; tags: N-terminal GST; dsDNA, one strand shown. The procedure, abridged: as §1

Assay [8] addresses T5, ELF3 (Homo sapiens, UniProt P78545 1-371).
T5 sequence: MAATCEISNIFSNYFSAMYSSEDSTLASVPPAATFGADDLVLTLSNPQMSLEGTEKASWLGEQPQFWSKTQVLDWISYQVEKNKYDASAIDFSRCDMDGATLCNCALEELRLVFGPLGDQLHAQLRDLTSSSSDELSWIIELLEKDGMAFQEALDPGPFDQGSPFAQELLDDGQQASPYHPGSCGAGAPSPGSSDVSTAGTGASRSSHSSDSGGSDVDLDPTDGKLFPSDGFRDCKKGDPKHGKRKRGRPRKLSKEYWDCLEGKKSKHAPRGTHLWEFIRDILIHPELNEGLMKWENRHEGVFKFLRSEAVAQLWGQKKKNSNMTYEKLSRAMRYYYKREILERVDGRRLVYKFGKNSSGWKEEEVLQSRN
The following applies: protein: recombinant; tags: N-terminal GST; dsDNA, one strand shown. In short, it runs like this: as §1

The target of assay [9] is CRX (Homo sapiens, UniProt O43186 1-299). The following applies: protein: recombinant; tags: N-terminal GST; dsDNA, one strand shown. The procedure, abridged:
as §1

The target of assay [10] is ETV1 (Homo sapiens, UniProt P50549 1-477). The following applies: protein: recombinant; tags: N-terminal GST; dsDNA, one strand shown. In short, it runs like this:
as §1

Chain of HSF1 (Q00613 whole entry): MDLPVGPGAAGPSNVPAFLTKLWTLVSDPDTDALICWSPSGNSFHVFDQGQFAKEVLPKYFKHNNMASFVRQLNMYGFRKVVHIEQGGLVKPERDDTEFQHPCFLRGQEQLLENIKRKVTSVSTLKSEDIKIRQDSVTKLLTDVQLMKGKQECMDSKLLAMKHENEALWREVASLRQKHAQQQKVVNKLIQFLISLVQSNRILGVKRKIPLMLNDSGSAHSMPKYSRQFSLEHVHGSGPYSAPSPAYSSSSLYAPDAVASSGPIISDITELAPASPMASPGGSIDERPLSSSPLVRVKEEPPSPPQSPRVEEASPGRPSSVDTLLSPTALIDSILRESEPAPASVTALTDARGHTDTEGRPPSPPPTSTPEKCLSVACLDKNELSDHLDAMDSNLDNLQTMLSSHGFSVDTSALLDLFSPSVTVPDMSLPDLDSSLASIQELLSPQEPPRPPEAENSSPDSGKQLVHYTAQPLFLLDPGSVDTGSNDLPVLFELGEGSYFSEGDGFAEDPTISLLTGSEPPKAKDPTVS
Chain of ELF4 (Q99607 whole entry): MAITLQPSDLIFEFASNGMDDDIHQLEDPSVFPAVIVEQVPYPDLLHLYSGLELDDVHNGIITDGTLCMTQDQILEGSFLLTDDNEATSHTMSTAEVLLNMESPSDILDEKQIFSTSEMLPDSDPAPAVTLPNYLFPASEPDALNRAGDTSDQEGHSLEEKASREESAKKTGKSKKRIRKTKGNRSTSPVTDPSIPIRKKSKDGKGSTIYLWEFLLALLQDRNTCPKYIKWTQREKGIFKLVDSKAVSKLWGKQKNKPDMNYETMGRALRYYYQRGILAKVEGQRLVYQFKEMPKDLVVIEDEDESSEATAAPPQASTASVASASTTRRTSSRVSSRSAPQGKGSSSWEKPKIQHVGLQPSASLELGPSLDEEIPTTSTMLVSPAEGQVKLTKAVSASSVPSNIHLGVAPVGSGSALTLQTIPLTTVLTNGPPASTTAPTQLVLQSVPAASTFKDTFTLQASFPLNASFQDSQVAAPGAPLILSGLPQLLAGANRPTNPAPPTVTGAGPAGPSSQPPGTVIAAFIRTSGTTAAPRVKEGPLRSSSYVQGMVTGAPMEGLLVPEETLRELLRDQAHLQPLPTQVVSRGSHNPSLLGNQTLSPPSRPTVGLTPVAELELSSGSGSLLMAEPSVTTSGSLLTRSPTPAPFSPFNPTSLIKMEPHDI
Chain of ETV5 (P41161 whole entry): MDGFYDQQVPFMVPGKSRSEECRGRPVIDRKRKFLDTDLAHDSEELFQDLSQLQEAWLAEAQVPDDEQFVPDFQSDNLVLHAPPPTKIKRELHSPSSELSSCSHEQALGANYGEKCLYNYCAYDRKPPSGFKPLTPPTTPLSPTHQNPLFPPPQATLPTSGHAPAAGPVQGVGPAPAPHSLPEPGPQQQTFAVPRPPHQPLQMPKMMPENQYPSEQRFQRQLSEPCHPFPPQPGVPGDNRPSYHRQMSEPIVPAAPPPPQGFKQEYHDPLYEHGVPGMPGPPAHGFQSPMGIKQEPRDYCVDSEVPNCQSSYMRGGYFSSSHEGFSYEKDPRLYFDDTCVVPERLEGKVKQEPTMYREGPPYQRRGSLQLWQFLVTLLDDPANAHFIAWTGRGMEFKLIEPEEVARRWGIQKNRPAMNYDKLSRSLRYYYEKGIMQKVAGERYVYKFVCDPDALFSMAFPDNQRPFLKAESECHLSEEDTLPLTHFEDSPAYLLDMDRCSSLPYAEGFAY
Chain of ETV1 (P50549 whole entry): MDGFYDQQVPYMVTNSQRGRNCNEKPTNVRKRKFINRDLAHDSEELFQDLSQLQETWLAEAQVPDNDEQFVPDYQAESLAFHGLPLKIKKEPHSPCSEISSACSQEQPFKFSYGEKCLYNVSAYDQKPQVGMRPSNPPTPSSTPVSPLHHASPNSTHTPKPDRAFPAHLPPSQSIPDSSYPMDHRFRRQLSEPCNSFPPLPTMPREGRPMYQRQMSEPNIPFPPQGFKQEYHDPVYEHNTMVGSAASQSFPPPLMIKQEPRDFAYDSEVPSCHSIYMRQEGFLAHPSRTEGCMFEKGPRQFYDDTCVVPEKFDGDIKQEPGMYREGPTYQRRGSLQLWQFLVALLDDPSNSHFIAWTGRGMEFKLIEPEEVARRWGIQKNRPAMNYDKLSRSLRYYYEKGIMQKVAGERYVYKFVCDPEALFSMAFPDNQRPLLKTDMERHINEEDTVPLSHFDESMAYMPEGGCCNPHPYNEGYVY
Chain of CRX (O43186 whole entry): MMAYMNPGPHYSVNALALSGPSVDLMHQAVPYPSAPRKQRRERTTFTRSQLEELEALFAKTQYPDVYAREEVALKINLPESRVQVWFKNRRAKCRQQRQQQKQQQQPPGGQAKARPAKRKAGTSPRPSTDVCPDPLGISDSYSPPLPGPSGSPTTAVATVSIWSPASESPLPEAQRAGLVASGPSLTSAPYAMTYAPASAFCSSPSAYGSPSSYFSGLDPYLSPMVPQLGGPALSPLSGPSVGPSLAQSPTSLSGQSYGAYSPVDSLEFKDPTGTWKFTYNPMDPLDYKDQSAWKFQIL

For the sequence TCTAGT, the binding signal was 1.03 fold enrichment (6-mer frequency, TF over GST control) in assay [1]; 1.06 fold enrichment (6-mer frequency, TF over GST control) in [2]; 2.32 fold enrichment (6-mer frequency, TF over GST control) in assay [3]; 1.18 fold enrichment (6-mer frequency, TF over GST control) in [4]; 1.09 fold enrichment (6-mer frequency, TF over GST control) in assay [5]; 1.17 fold enrichment (6-mer frequency, TF over GST control) in assay [6]. For the same sequence, the binding signal was 1.04 fold enrichment (6-mer frequency, TF over GST control) in assay [7]; 1.28 fold enrichment (6-mer frequency, TF over GST control) in assay [8]; 1.37 fold enrichment (6-mer frequency, TF over GST control) in assay [9]; 1.01 fold enrichment (6-mer frequency, TF over GST control) in assay [10].

As for TCCCGG, the binding signal was 2.09 fold enrichment (6-mer frequency, TF over GST control) in [1]; 2.27 fold enrichment (6-mer frequency, TF over GST control) in [2]; 1.37 fold enrichment (6-mer frequency, TF over GST control) in [3]; 2.35 fold enrichment (6-mer frequency, TF over GST control) in assay [4]; 2 fold enrichment (6-mer frequency, TF over GST control) in [5]; 1.91 fold enrichment (6-mer frequency, TF over GST control) in [6]. Further, the binding signal is 2 fold enrichment (6-mer frequency, TF over GST control) in assay [7]; 2.17 fold enrichment (6-mer frequency, TF over GST control) in assay [8]; 1.41 fold enrichment (6-mer frequency, TF over GST control) in assay [9]; 2.21 fold enrichment (6-mer frequency, TF over GST control) in assay [10].

Consider TACATG, for which the binding signal is 1.12 fold enrichment (6-mer frequency, TF over GST control) in assay [1]; 1.26 fold enrichment (6-mer frequency, TF over GST control) in [2]; 1.08 fold enrichment (6-mer frequency, TF over GST control) in [3]; 1.17 fold enrichment (6-mer frequency, TF over GST control) in [4]; 1.29 fold enrichment (6-mer frequency, TF over GST control) in assay [5]; 1.24 fold enrichment (6-mer frequency, TF over GST control) in [6]. The binding signal in assay [7] is 1.24 fold enrichment (6-mer frequency, TF over GST control); in assay [8], 1.28 fold enrichment (6-mer frequency, TF over GST control); in assay [9], 1.09 fold enrichment (6-mer frequency, TF over GST control); in assay [10] it was 1.21 fold enrichment (6-mer frequency, TF over GST control).

As to AATTAT, the binding signal in assay [1] was 1.25 fold enrichment (6-mer frequency, TF over GST control); in assay [2] it was 1.29 fold enrichment (6-mer frequency, TF over GST control); in [3] it was 1.55 fold enrichment (6-mer frequency, TF over GST control); in assay [4], 1.33 fold enrichment (6-mer frequency, TF over GST control); in assay [5], 1.16 fold enrichment (6-mer frequency, TF over GST control); in assay [6], 1.12 fold enrichment (6-mer frequency, TF over GST control). Further, the binding signal is 1.28 fold enrichment (6-mer frequency, TF over GST control) in [7]; 1.27 fold enrichment (6-mer frequency, TF over GST control) in assay [8]; 2.05 fold enrichment (6-mer frequency, TF over GST control) in assay [9]; 1.26 fold enrichment (6-mer frequency, TF over GST control) in assay [10].

On to CCCTAT, for which the binding signal in [1] is 1.39 fold enrichment (6-mer frequency, TF over GST control); in [2], 1.29 fold enrichment (6-mer frequency, TF over GST control); in assay [3] it was 1.13 fold enrichment (6-mer frequency, TF over GST control); in assay [4] it was 1.2 fold enrichment (6-mer frequency, TF over GST control); in assay [5] it was 1.37 fold enrichment (6-mer frequency, TF over GST control); in assay [6] it was 1.29 fold enrichment (6-mer frequency, TF over GST control). Further, the binding signal in [7] is 1.33 fold enrichment (6-mer frequency, TF over GST control); in assay [8], 1.29 fold enrichment (6-mer frequency, TF over GST control); in assay [9], 1.17 fold enrichment (6-mer frequency, TF over GST control); in assay [10] it was 1.37 fold enrichment (6-mer frequency, TF over GST control).

For the sequence CGTTCG, the binding signal was 1.1 fold enrichment (6-mer frequency, TF over GST control) in [1]; 1.2 fold enrichment (6-mer frequency, TF over GST control) in [2]; 1.43 fold enrichment (6-mer frequency, TF over GST control) in assay [3]; 1.16 fold enrichment (6-mer frequency, TF over GST control) in [4]; 1.32 fold enrichment (6-mer frequency, TF over GST control) in assay [5]; 1.22 fold enrichment (6-mer frequency, TF over GST control) in assay [6]. Also, the binding signal is 1.44 fold enrichment (6-mer frequency, TF over GST control) in assay [7]; 1.08 fold enrichment (6-mer frequency, TF over GST control) in [8]; 1.04 fold enrichment (6-mer frequency, TF over GST control) in assay [9]; 1.19 fold enrichment (6-mer frequency, TF over GST control) in assay [10].

As to ATATAC, the binding signal is 1.11 fold enrichment (6-mer frequency, TF over GST control) in [1]; 1.16 fold enrichment (6-mer frequency, TF over GST control) in [2]; 1.12 fold enrichment (6-mer frequency, TF over GST control) in [3]; 1.17 fold enrichment (6-mer frequency, TF over GST control) in [4]; 1.13 fold enrichment (6-mer frequency, TF over GST control) in assay [5]; 1.2 fold enrichment (6-mer frequency, TF over GST control) in [6]. Also, the binding signal in assay [7] was 1.12 fold enrichment (6-mer frequency, TF over GST control); in assay [8], 1.22 fold enrichment (6-mer frequency, TF over GST control); in assay [9], 1.08 fold enrichment (6-mer frequency, TF over GST control); in [10] it was 1.21 fold enrichment (6-mer frequency, TF over GST control).
